In PubChem BioAssay (NCATS):
Records with an inconclusive call do not appear. The call rests on the fitted dose curve; in most records, active means well fitted curve in either direction with a large enough effect (not every such curve was filed as active); inconclusive means small, poorly fitted or top-dose-only effect, or another doubt; inactive means flat fitted curve, though single readings scatter.

Assay: AP1 Signaling Pathway (AID 357);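 further: ME-180 reporter cells stimulated with EGF at its EC50 level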
Conditions: ME-180 (cervical carcinoma) AP-1-bla reporter, EGF-induced, beta-lactamase ratio, 5 h; at 17.2 µM (top of the series) unless noted
Outline: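 In this screen, ME-180 cells in Opti-MEM with 0.5% dialyzed FBS received EC50 EGF and compound titrations for 5 h. AP-1 reporter beta-lactamase was detected via CCF4 ratio, giving AC50 for positive and negative modulators.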
On the % scale 0 is the no-effect control and ±100 the full control effect.

Activity change, negative = inhibition, inactive:
CC1(C)CC(=O)C=C(NCc2ccncc2)C1 10%, COCC(C)Nc1ncnc2c1cnn2-c1ccc(Cl)cc1 (stereo not given) -23.7%, CCOCCn1c(SC)nc2c1c(=O)[nH]c(=O)n2C 11%, COc1cccc(C2/C(=C(\O)c3ccc4c(c3)OCCO4)C(=O)C(=O)N2CCCN(C)C)c1OC (stereo not given) 4.3%, O=c1[nH]cnc2cc(-c3ccccc3)sc12 -9.08%, C#CC1CN(Cc2ccccc2)CC(C#C)N1C (stereo not given) 9.35%, N#CC1=C(C=Nc2ccccc2O)CCC1 12.3%, O=C(O)CCCC(=O)N1CCN(C(c2ccccc2)c2ccccc2)CC1 1.43%, Cc1nc(NCCO)c(C#N)c2c1COC(C)(C)C2 -5.08%, CCN(CC)c1ncc(C)c(=O)[nH]1 16.3%, O=C(O)c1ccc(COc2c(F)c(F)c(F)c(F)c2F)o1 4.64%, CCOC(=O)c1ccc(-n2c(=O)[nH]c3ccccc3c2=O)cc1 3.86%, CCNC(=O)Nn1c(C)nnc1C 15.4%, CC(=O)N/C(=N/c1nc(C)cc(C)n1)Nc1ccc(NC(C)=O)cc1 -2.08%, COC(=O)[C@@H](N)Cc1ccc(O)cc1 -11%, O=C(O)CC(NCc1ccco1)C(=O)OCCc1ccccc1 (stereo not given) 2.29%, O=C(O)CN(c1ccccc1)C1SC(=O)NC1=O (stereo not given) 3.92%, COc1ccc(CN(C)CCc2ccccn2)c(OC)c1OC -14.2%, Cn1c(=O)c2c(nc(N3CCN(Cc4ccccc4)CC3)n2CC(=O)c2ccccc2)n(C)c1=O -9.66%, O=S(=O)(/C=C/c1ccccc1)Nc1ccc2c(c1)OCO2 -20.8%, COc1ccc(-c2cc3nc4n(c(=O)c3s2)CCOC4)cc1 18.4%, COc1cccc(Cn2c(NCc3ccccn3)nc3c2c(=O)n(C)c(=O)n3C)c1 -10.2%, CCOc1ccc(/C(O)=C2/C(=O)C(=O)N(CCN(C)C)C2c2ccccc2)cc1Cl (stereo not given) 8.45%, CCOC(=O)C1=C(N)N2C(=O)CSC2=C(C(=O)OC)C1 -12.4%, CC1(C)Cc2c(c(-c3ccccc3Cl)[nH]c(=O)c2C#N)CO1 13%, Cn1c(/C(C#N)=C/Nc2ccccn2)nc2ccccc21 -8.79%, c1ccc(SCc2nc3ccccc3[nH]2)nc1 -0.127%, CC1(C)SC2[C@H](NC(=O)C(NC(=O)N3CCNC3=O)c3ccccc3)C(=O)N2C1C(=O)O (stereo not given in full) -0.219%, O=C(c1ccco1)N1CCN(c2ncnc3c2[nH]c2ccccc23)CC1 -12%, CSc1nc(N)nc(SCC(=O)OC(C)C)c1C#N -15.6%, Cc1c(C2CC(=O)N(c3ccccc3)C2=O)[nH]n(-c2ccccc2)c1=O (stereo not given) -2.21%, CCOC(=O)c1[nH]c2ccccc2c1NC(=O)CN(C)C 1.77%, CCOc1ccc(C2/C(=C(/O)c3ccc(OC)cc3)C(=O)C(=O)N2c2cc(C)on2)cc1OC (stereo not given) -11.1%, COc1ccc(-c2cc(=O)[nH]c(=O)[nH]2)cc1 6.12%, O=S1CCCSC1c1cccnc1 (stereo not given) 5.36%, Cc1c(/C(O)=C2/C(=O)C(=O)N(CCN3CCOCC3)C2c2cccnc2)cnn1-c1ccccc1 (stereo not given) -11.6%, CCOC(=O)C1=C(C)NC(=O)C1CC(=O)Nc1ccccc1 (stereo not given) -1.66%, CC(C)c1nc2n[nH]c(N)c2c2c1CCCC2 -8.5%, CC(C)=CCC(C)(C)CNC(=O)NC1CCCCC1 -8.2%, COC(=O)NC(Nc1sc2c(c1C(N)=O)CCCC2)(C(=O)OC)C(F)(F)F (stereo not given) 2.66%

Assay: NFAT Signaling Pathway (AID 444);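 further: carbachol stimulus at about its EC50 of 1 µM final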
Conditions: Jurkat NFAT-bla M1, carbachol, beta-lactamase ratio, 5 h; at 17.2 µM (top of the series) unless noted
Outline: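 Jurkat cells with NFAT-driven β-lactamase reporter and co-expressed M1 receptor, stimulated with carbachol (final 1 uM, ~EC50), compound titration, 5 h at 37 °C. CCF4 loaded 1 h at RT; 460/530 nm ratio gave %activity and AC50.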

Activity change, negative = inhibition, inactive:
CC1(C)CC(=O)C=C(NCc2ccncc2)C1 -8.43%, COCC(C)Nc1ncnc2c1cnn2-c1ccc(Cl)cc1 (stereo not given) -6.38%, CCOCCn1c(SC)nc2c1c(=O)[nH]c(=O)n2C -1.92%, COc1cccc(C2/C(=C(\O)c3ccc4c(c3)OCCO4)C(=O)C(=O)N2CCCN(C)C)c1OC (stereo not given) 5.21%, O=c1[nH]cnc2cc(-c3ccccc3)sc12 3.27%, C#CC1CN(Cc2ccccc2)CC(C#C)N1C (stereo not given) -2.08%, N#CC1=C(C=Nc2ccccc2O)CCC1 8.46%, O=C(O)CCCC(=O)N1CCN(C(c2ccccc2)c2ccccc2)CC1 7.29%, Cc1nc(NCCO)c(C#N)c2c1COC(C)(C)C2 2.21%, CCN(CC)c1ncc(C)c(=O)[nH]1 2.65%, O=C(O)c1ccc(COc2c(F)c(F)c(F)c(F)c2F)o1 -0.748%, CCOC(=O)c1ccc(-n2c(=O)[nH]c3ccccc3c2=O)cc1 6.82%, CCNC(=O)Nn1c(C)nnc1C -5.86%, CC(=O)N/C(=N/c1nc(C)cc(C)n1)Nc1ccc(NC(C)=O)cc1 -3.91%, COC(=O)[C@@H](N)Cc1ccc(O)cc1 -26%, O=C(O)CC(NCc1ccco1)C(=O)OCCc1ccccc1 (stereo not given) 5.37%, O=C(O)CN(c1ccccc1)C1SC(=O)NC1=O (stereo not given) 20.4%, COc1ccc(CN(C)CCc2ccccn2)c(OC)c1OC -17.4%, Cn1c(=O)c2c(nc(N3CCN(Cc4ccccc4)CC3)n2CC(=O)c2ccccc2)n(C)c1=O -8.82%, O=S(=O)(/C=C/c1ccccc1)Nc1ccc2c(c1)OCO2 -26.9%, COc1ccc(-c2cc3nc4n(c(=O)c3s2)CCOC4)cc1 -10.1%, COc1cccc(Cn2c(NCc3ccccn3)nc3c2c(=O)n(C)c(=O)n3C)c1 7.02%, CCOc1ccc(/C(O)=C2/C(=O)C(=O)N(CCN(C)C)C2c2ccccc2)cc1Cl (stereo not given) 1.62%, CCOC(=O)C1=C(N)N2C(=O)CSC2=C(C(=O)OC)C1 12.5%, CC1(C)Cc2c(c(-c3ccccc3Cl)[nH]c(=O)c2C#N)CO1 -5.06%, Cn1c(/C(C#N)=C/Nc2ccccn2)nc2ccccc21 -5.83%, c1ccc(SCc2nc3ccccc3[nH]2)nc1 6.97%, CC1(C)SC2[C@H](NC(=O)C(NC(=O)N3CCNC3=O)c3ccccc3)C(=O)N2C1C(=O)O (stereo not given in full) 7.62%, O=C(c1ccco1)N1CCN(c2ncnc3c2[nH]c2ccccc23)CC1 11%, CSc1nc(N)nc(SCC(=O)OC(C)C)c1C#N 6.28%, Cc1c(C2CC(=O)N(c3ccccc3)C2=O)[nH]n(-c2ccccc2)c1=O (stereo not given) -3.65%, CCOC(=O)c1[nH]c2ccccc2c1NC(=O)CN(C)C -6.47%, CCOc1ccc(C2/C(=C(/O)c3ccc(OC)cc3)C(=O)C(=O)N2c2cc(C)on2)cc1OC (stereo not given) -0.187%, COc1ccc(-c2cc(=O)[nH]c(=O)[nH]2)cc1 -4.97%, O=S1CCCSC1c1cccnc1 (stereo not given) 9.76%, Cc1c(/C(O)=C2/C(=O)C(=O)N(CCN3CCOCC3)C2c2cccnc2)cnn1-c1ccccc1 (stereo not given) -1.03%, CCOC(=O)C1=C(C)NC(=O)C1CC(=O)Nc1ccccc1 (stereo not given) 25.9%, CC(C)c1nc2n[nH]c(N)c2c2c1CCCC2 6.42%, CC(C)=CCC(C)(C)CNC(=O)NC1CCCCC1 19%, COC(=O)NC(Nc1sc2c(c1C(N)=O)CCCC2)(C(=O)OC)C(F)(F)F (stereo not given) 11.9%
